D1 potentiator = Potentiators of Human D1 Dopamine Receptor: qHTS; HEK293 TREx D1 cells, calcium flux, dopamine EC20 potentiation; potentiation, % at 10 µM; actives 0.036% (n = 360,000); AID 504651, 2011; in the data active = potentiation above about 30%; also: 0% is about no effect
Target sequence (P21728 whole entry, looked up): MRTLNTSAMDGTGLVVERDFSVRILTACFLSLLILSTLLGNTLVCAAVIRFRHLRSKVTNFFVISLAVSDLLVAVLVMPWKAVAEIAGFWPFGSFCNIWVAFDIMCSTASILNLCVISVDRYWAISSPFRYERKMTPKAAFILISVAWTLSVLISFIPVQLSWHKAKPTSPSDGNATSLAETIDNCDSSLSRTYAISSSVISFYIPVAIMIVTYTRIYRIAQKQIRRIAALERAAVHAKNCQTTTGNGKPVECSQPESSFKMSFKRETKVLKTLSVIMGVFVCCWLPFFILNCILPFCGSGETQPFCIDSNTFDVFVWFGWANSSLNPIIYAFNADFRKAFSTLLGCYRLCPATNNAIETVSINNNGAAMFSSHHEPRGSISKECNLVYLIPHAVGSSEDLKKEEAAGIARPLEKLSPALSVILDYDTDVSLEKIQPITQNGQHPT
DRD3 agonist = qHTS of D3 Dopamine Receptor Agonist: qHTS. D(3) dopamine receptor (Homo sapiens), P35462. D3R DiscoveRx beta-arrestin cells, luminescence, 90 min. max activation, %. actives 0.58% (n = 410,000); in the data active = max activation above about 30%; also: 0% is about no effect
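Agonist-mode cell screen: cells plated at 1500/well and incubated overnight at 37 °C, then exposed to library compounds for 90 min at 37 °C. Detection reagent was added for 30–60 min at room temperature, and luminescence was read.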
D1 antagonist = Antagonist of Human D 1 Dopamine Receptor: qHTS; D(1A) dopamine receptor (Homo sapiens), P21728; HEK293 TREx D1 cells, calcium flux, dopamine EC80; active compounds read low; activity change, negative = inhibition, % at 10 µM; actives 3.2% (n = 360,000); AID 504652, 2011; in the data active = activity change below about -30%; also: % is scaled to controls: 0 for no effect and ±100 for the full control effect
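Using tetracycline-induced force-coupled D1 Hek293 cells and a calcium dye, signals were followed for 180 s after compound, then for 180 s after EC80 dopamine, to detect inhibitors.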
D1 ag = Allosteric Agonists of the Human D1 Dopamine Receptor: qHTS. D(1A) dopamine receptor (Homo sapiens), P21728. actives 1% (n = 360,000). activation, % at 2 µM. HEK293 T-REx D1 cells, calcium flux, agonist mode; in the data active = activation above about 30%; also: 0% is about no effect
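Inducible HEK293 T-REx D1 cells, force-coupled to calcium signalling, were plated at 4000 cells/well with tetracycline and held overnight at 30 C. After no-wash calcium dye loading, compound-evoked calcium rise over 180 s flagged agonists.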
D3 antag = qHTS of D3 Dopamine Receptor Antagonist: qHTS. max response, negative = inhibition, %. AID 652054, 2013. D(3) dopamine receptor (Homo sapiens), P35462. D3R cells, DiscoveRx beta-arrestin luminescence, antagonist mode; active compounds read low. actives 2.5% (n = 360,000); in the data active = max response below about -50%; inconclusive = no clear call, values can overlap the other calls; also: % is scaled to controls: 0 for no effect and ±100 for the full control effect
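Cells expressing the human receptor were seeded at 1500 cells/well, incubated overnight at 37 degrees C in 5% CO2, then exposed to library compounds with dopamine controls for 90 minutes at 37 degrees C before luminescent detection.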
The depositor's hits bear a star; ? = inconclusive; / = no result shown; ! = a repeat was not active. Compounds with a hit are over-represented: about 6% of the library has one in this group of screens.

SMILES	D1 potentiator	DRD3 agonist	D1 antagonist	D1 ag	D3 antag
CCOC(=O)c1c(C)[nH]c(C(=O)OCc2ccccc2)c1C	6	8	-3	6	17
COc1cc(NC(=O)C2C3C=CC(C3)C2C(=O)O)c(OC)cc1Cl (configuration not stated)	-3	4	1	1	-86*
C=CCN1C(=O)CS/C1=N\S(=O)(=O)c1ccc(Cl)cc1	-10	-4	-14	5	-10
COc1cccc(OC(=O)c2cc3ccccc3oc2=O)c1	-2	-6	-30*	5	-2
CN(C)C(=O)CSc1nc(-c2ccccc2)nc2c1CCCC2	-4	-2	11	0	-19
COc1ccc(-c2csc(Nc3cccc(C)n3)n2)cc1C	2	41*	1	3	9
COC(=O)c1[nH]c2ccc(C)cc2c1NS(=O)(=O)c1ccc(F)c(C)c1	-5	-9	0	6	-51*
Fc1ccc(NC(=S)NN=C2CCCCCC2)cc1	-3	-6	-16	1	-150*
CCCC(=O)C1=C(O)C(C(=O)OC)C(C)(C)CC1=Nc1ccccc1 (configuration not stated)	-3	0	-46*	1	?
COCCCNC(=O)c1ccc(-n2c(-c3ccccc3)cc3c2CCCC3)cc1	-4	-8	2	1	/
Cc1ccc(NS(=O)(=O)c2ccc3c(c2)CC(C)N3C(=O)C2CCC2)cc1Cl (configuration not stated)	2	-6	8	0	/
COc1cc(NC(=O)CSc2nnc(NC(C)C)s2)cc(OC)c1OC	-1	2	-11	5	4
Cc1ccc(C)c(N2CCN(Cc3nnc(-c4ccc5c(c4)OCO5)o3)CC2)c1	-4	-6	-15	4	/
O=C(Nc1ccccn1)c1ccc2c(c1)S(=O)(=O)c1ccccc1C2=O	-4	-6	-12	0	8
CSC1=NS(=O)(=O)c2c(C)nn(C)c2S1	0	-8	-9	3	-69*
CS(=O)(=O)N1CCN(c2ccc([N+](=O)[O-])c(NCc3cccnc3)c2)CC1	-1	-3	-8	1	-24
CCCN(CCC)C(=O)CSc1nc2n[nH]c(C)c2c(=N)n1-c1ccc(OCC)cc1	2	2	4	4	-50*
O=C(Cc1nnc(-c2cc3ccccc3[nH]2)o1)Nc1cc(C(F)(F)F)ccc1Cl	-4	/	5	1	/
Cc1c(Cl)cccc1NC(=O)C1CCCN(c2nnc(-n3c(C)ccc3C)s2)C1 (configuration not stated)	-3	-3	22	0	/
Cc1ccccc1-n1ncc(C(C)NS(=O)(=O)c2sccc2C)c1C (configuration not stated)	3	-13	-8	8	-12
COC(CC(=O)NNC(=S)Nc1ccccc1)OC	-6	1	4	3	-4
Cc1nc(Nc2ccc3c(c2)OCO3)c2oc3ccccc3c2n1	-2	-3	7	6	-54*
COC(C(=O)Nc1ccc(S(=O)(=O)Nc2c(C)cccc2C)cc1)c1ccccc1 (configuration not stated)	-1	-10	8	35*	-11
CN1CCN(C(=O)C(=O)Nc2c3c(nn2-c2ccc(Cl)cc2)CSC3)CC1	-2	4	/	-2	/
CC1CCCCN1S(=O)(=O)c1cc2c3c(c1)CC(=O)N3CCC2 (configuration not stated)	1	-2	/	-1	/
SMILES	D1 potentiator	DRD3 agonist	D1 antagonist	D1 ag	D3 antag
COc1cc(NC(=O)CCCOc2cc(=O)n(C)c3ccccc23)cc(OC)c1OC	-2	3	3	3	/
CCCCN(C(=O)CSCc1ccc(C)cc1)c1c(N)n(CCC)c(=O)[nH]c1=O	-2	2	0	2	20
COc1ccccc1N/N=C/c1c(CO)cnc(C)c1O	-7	-3	7	0	10
COc1ccccc1NC(=O)OCC#CCOC(=O)Nc1ccccc1OC	-4	-3	-58*	23	-5
Cc1ccc(C)c(S(=O)(=O)/N=C2\C=C(NS(=O)(=O)c3ccccc3)C(=O)c3ccccc32)c1	-6	-5	-17	2	?
C=Cc1nc(Nc2cc(F)cc(F)c2)nc(NC2CCCC2)n1	-10	/	-10	0	/
CCc1nn(CC(=O)NCCCc2ccccc2)c(=O)c2cc3c(OC)cccc3n12	-2	7	-9	0	5
Cc1ccn(C(=O)c2cc3c(C)nn(-c4ccccc4)c3s2)n1	7	1	15	3	-52*
COc1cccc(CNc2nc3cc(-c4ccc(C(=O)N5CCN(C)CC5)cc4)sc3c(=O)n2C)c1	/	-11	/	/	?
CCOCCCNC(=O)C1CCN(Cc2cccc(OCc3ccccc3)c2)CC1	-3	-1	-31*	-2	-12
Cc1cccc(N2CCN(C(=O)C3CCN(c4ncnc5c4nc4n5CCCCC4)CC3)CC2C)c1 (configuration not stated)	4	35*!	0	1	116
CCc1ccc(NC(=S)NCC2CCCN2CC)cc1 (configuration not stated)	-4	-27	-20	4	-75*
Cc1ccc(C(=O)CN(CCC(=O)O)C(=O)c2ccncc2)cc1	7	31*	4	6	28
O=C(Cc1cccc(F)c1)N1CCCC(CO)(Cc2ccc(F)cc2F)C1 (configuration not stated)	-3	-11	31	-1	0
COCCCNCCCOc1ccc(Cl)cc1Br	-4	-7	-1	8	?
CCOC(=O)N=Nc1c2ccccc2c2nc3no[nH]c3nc12	-5	-18	-4	1	-65*
COc1ccc(NC(=S)N2CCN(C(=O)c3ccco3)CC2)c(OC)c1	-7	3	-68*	2	-14
CC(C)CNS(=O)(=O)c1ccc(CCC(=O)N2CCN(c3ccc(F)cc3)CC2)cc1	-8	5	-32*	3	-23
CCn1c(NC2CCCCC2)nc2ccccc21	-7	-1	-34*	0	?
O=C(NC1CCCC1)C(c1ccc(F)cc1)N1CCC(O)(c2ccc(Cl)cc2)CC1 (configuration not stated)	/	-15	/	/	-93*
